IL-1B inflam inh – qHTS for Inhibitors of Inflammasome Signaling: IL-1-beta AlphaLISA Primary Screen. THP-1 LPS/ATP IL-1B secretion, AlphaLISA, 16 h; stronger effect = lower value. activity change, % at 57.5 µM. 4.7% of 360,000 active; in the data active = activity change below about -50%; inconclusive = mostly about -30% to -49%
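THP-1 cells pretreated 1 hr with compounds (up to 57.5 uM final), then stimulated with LPS (250 ng/mL final) plus ATP (1.25 mM final); secreted IL-1B measured by AlphaLISA after 16 hr, decreased signal indicating inhibition.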
KB-3-1 tox – qHTS assay for MDR1-selective chemotherapeutics: Primary screen using the parental adenocarcinoma cell KB-3-1. KB-3-1 viability, CellTiter-Glo ATP luminescence, 72 h. Potency, µM (series often up to 46.1 µM), usual class: cytotoxic. 1.4% of 400,000 active; note: potency is the fitted concentration of half-maximal effect; nearly all actives have a fitted effect of over 60% in size
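Cytotoxicity measured as CellTiter-Glo luminescence after 72 h at 37 C. Compound titrations were pinned onto drug-naive KB-3-1 parental adenocarcinoma cells grown in DMEM with 10% FBS, and normalized data fitted to concentration-response curves.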
HT1080 IDH1KD tx – qHTS for induction of synthetic lethality in tumor cells producing 2HG: qHTS for the HT-1080-IDH1KD cell line. HT-1080 IDH1 knockdown viability, ATP luminescence, 48 h. Potency, µM (top dose mostly 46.1 µM), for the others: top-dose activity, negative = toxicity, most hits filed as cytotoxic. 2% of 360,000 active;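 note: potency is the fitted concentration of half-maximal effect; 0% = DMSO wells and -100% = cell-free medium wells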
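Knockdown cells (IDH1KD HT-1080) received compounds 2 h after plating at 750 cells/well and were kept 48 h at 37 °C in 5% FBS RPMI. A CellTiter-Glo luminescence read gave % activity for curve fitting.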
HT1080-NT tox – qHTS for induction of synthetic lethality in tumor cells producing 2HG: qHTS for the HT-1080-NT fibrosarcoma cell line | HT-1080-NT fibrosarcoma viability, CellTiter-Glo ATP luminescence, 48 h | Potency, µM (titrated, usually from 46.1 µM), for inactives: at the highest dose activity, negative = less viability, actives largely listed as cytotoxic | 1.6% of 360,000 active | AID 686970, 2013;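 note: NT is the 2HG producing partner of a matched IDH1 knockdown line; potency is the fitted concentration of half-maximal effect; 0% = DMSO-treated cells and -100% = media-only wells without cells; nearly all actives have a fitted effect of over 55% in size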
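A 48-hour cytotoxicity screen used HT-1080-NT cells plated 2 hours before compound delivery. ATP-based CellTiter-Glo luminescence measured viability, normalized to DMSO and no-cell controls.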
KB-V1 MDR tox – qHTS assay for MDR1-selective chemotherapeutics: Primary screen using the drug-selected MDR subline cells KB-V1; KB-V1 MDR cells viability, CellTiter-Glo, 72 h; Potency, µM (doses to about 46.1 µM), usual class: cytotoxic; 3.4% of 400,000 active; AID 1347076, 2019; note: potency is the fitted concentration of half-maximal effect; nearly all actives have a fitted effect of over 60% in size
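Cytotoxicity via CellTiter-Glo luminescence after 72 h compound exposure at 37 degrees C. Cells: drug-selected KB-V1 line, DMEM phenol-red free plus 10% FBS. Compounds tested at multiple concentrations; normalized data fitted to concentration-effect curves.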
An asterisk follows results filed as active; i = inactive; u = inconclusive; x = no result shown; [ ] = remark or other dose. A selection: hits, their analogues and other compounds. The true share with any hit is near 8.8%. Unless noted, calls come from the whole dose curve; as a rule, active = well fitted curve in the direction sought with a large enough effect; inconclusive = small, poorly fitted or top-dose-only effect, or another doubt; inactive = no such curve, though single readings can be large; an effect the other way counts as inactive or inconclusive. Unless noted, % is set by controls: 0 for no effect and ±100 for the full control effect.

SMILES	IL-1B inflam inh	KB-3-1 tox	HT1080 IDH1KD tx	HT1080-NT tox	KB-V1 MDR tox
COc1ccc(-c2[nH]nc3oc(=O)c(CCO)c(C)c23)cc1	-84*	i	1%	-2%	i
O=C1C[C@@H](c2ccc(O[C@@H]3O[C@H](CO)[C@@H](O)[C@H](O)[C@H]3O)cc2)Oc2cc(O)ccc21	6	i	21%	10%	u
O=C(CN(Cc1ccccc1)C1=NCCS1)c1ccccc1	-7	i	4%	6%	18µM*
COc1ccc(NC(=O)c2c(NCc3cccc(F)c3)sc3c2CCC3)c(OC)c1	x	i	x	x	i
O=C(/C=C/c1c[nH]c2ccccc12)c1cccc2ccccc12	-108*	u	u	u	u
O=Cc1ccc(-c2cccs2)s1	32	i	-8%	-5%	i
Cc1ccc(C)c(OCC(=O)NCC(c2ccco2)N2CCCCC2)c1 (stereo not given)	-23	i	-13%	7%	u
S=C(NCCSCc1ccc(Cl)c(Cl)c1)Nc1ccccc1	-25	i	-26%	-9%	i
CC(C)(c1ccccc1)c1ccc(OCCN2CCOCC2)cc1	40	i	-6%	-4%	i
COc1ccccc1C(=O)OCc1cc(=O)n2c(C)csc2n1	x	i	x	x	i
O=C(/C=C/c1cccs1)NC(=S)Nc1ccccc1	-62*	i	26%	25%	i
O=C1Nc2ccc([N+](=O)[O-])cc2OC1CCN1CCN(Cc2ccccc2)CC1 (stereo not given)	-1	i	-27%	u	i
Cc1[nH]c2ccccc2c1CCN(Cc1cccs1)C(=S)Nc1ccccc1	-20	i	-5%	2%	u
Cc1ccccc1-n1nc(C(=O)c2cccs2)cc(-c2nc3ccccc3[nH]2)c1=N	14	i	-16%	-7%	2.3µM*
CCOc1cc(/C=N/NC(=O)c2ccc(CN3CCOCC3)cc2)ccc1OCc1ccccc1	42	u	-1%	0%	2.3µM*
c1ccc2c(C[C@@H]3CNCCN3CC3CCCCC3)cccc2c1	-58*	i	-10%	-18%	i
COC(=O)[C@@H](Cc1c[nH]c2ccccc12)NC(=O)c1cc(=O)[nH]c2ccccc12	-99*	i	7%	4%	i
O=C(Nc1nc(-c2nc3ccccc3s2)cs1)c1ccco1	-9	i	14%	26%	i
Cc1cccc(Nc2nc(N3CCOCC3)nc(N3CCOCC3)n2)c1	-76*	i	-21%	-8%	i
Cc1ccc2nccc(/C=C/c3ccc(N(C)C)cc3)c2c1	x	u	x	x	18µM*
Cc1ccccc1CSCC(=O)Nc1ccccc1-c1ccccc1	0	i	0%	0%	23µM*
O=S(=O)(c1c(Cl)cc(Br)cc1Cl)N1CCN(C(=S)NC2CC2)CC1	-85*	i	-6%	-10%	i
CN(C)CCOc1ccc2ccccc2c1	3	i	7%	5%	i
CCOc1ccc(NC(=O)OCCN2CCN(CCc3ccccc3)C(C)C2)cc1 (stereo not given)	-70*	u	-1%	2%	i
Cc1cc(NC(=O)Nc2ccccc2F)ccc1Br	-50*	u	-27%	-30%	u
CCN(CC)CCCN(Cc1cc2cc3c(cc2[nH]c1=O)OCO3)C(=S)NC	-2	i	10%	22%	i
O=[N+]([O-])c1cccc(N=Nc2ccc(O)cc2O)c1	-68*	u	5.8µM*	u	i
CCSc1nc2ccccc2n1C(=O)/C=C\c1ccc(OC)c(OC)c1	-97*	u	u	-20%	u

Source: PubChem BioAssay (National Center for Advancing Translational Sciences (NCATS))
